Experimental data taken from the supplement of paper PMC10849652.
Targets with a hit are over-represented here; the source holds about 7,900 in all. About 0.6% of all pairs of compound and target were hits. Values without a mark were called inactive.

Compound: Cn1cncc1[C@@](N)(c1ccc(Cl)cc1)c1ccc2c(c1)c(-c1cccc(Cl)c1)cc(=O)n2C [tipifarnib]
Experiment: log2 fold change, soluble protein after heating vs DMSO (PISA); higher = thermal stabilisation; K562 cells, 10 uM, 30 min; active = over 0.2 and 3.5 SD of the protein, either way, in both replicates (recomputed)
Summary of the method: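 Thermal stability values are relative to control samples and come from duplicates. They are expressed as log2 fold changes. For measurement, K562 cells (2×10^6 cells/mL) received 10 μM compound for 30 min, and aliquots were heated for 3 min over 48°C-58°C, pooled, and extracted at 4°C in PBS with 0.5% NP-40. Soluble protein, the supernatant after 21,000xg for 90 min, was quantified by TMTpro 16plex LC-MS/MS with equalised channel sums.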

UniProt Q9NWB6, sequence (Q9NWB6 whole entry, looked up): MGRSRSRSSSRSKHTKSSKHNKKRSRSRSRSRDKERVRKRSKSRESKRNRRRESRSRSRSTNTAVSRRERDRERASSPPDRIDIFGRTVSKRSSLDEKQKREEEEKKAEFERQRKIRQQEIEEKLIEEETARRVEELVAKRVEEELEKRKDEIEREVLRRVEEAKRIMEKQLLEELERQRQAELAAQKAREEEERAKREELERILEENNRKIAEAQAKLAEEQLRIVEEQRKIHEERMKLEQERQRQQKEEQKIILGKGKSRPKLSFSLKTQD
UniProt Q8N5I2, sequence (Q8N5I2 whole entry, looked up): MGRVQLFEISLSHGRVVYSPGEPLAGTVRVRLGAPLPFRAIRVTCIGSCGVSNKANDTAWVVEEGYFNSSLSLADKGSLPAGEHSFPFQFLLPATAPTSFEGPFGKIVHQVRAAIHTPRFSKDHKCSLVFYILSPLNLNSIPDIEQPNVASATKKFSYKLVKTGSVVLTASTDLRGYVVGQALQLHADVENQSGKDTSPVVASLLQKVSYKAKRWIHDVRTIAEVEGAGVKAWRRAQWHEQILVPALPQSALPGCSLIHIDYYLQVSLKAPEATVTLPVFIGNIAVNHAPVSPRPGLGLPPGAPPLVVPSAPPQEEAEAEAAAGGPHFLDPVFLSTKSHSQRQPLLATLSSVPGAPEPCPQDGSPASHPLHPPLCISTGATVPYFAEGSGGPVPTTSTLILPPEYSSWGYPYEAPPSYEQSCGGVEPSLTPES
UniProt O75882, sequence (O75882 whole entry, looked up): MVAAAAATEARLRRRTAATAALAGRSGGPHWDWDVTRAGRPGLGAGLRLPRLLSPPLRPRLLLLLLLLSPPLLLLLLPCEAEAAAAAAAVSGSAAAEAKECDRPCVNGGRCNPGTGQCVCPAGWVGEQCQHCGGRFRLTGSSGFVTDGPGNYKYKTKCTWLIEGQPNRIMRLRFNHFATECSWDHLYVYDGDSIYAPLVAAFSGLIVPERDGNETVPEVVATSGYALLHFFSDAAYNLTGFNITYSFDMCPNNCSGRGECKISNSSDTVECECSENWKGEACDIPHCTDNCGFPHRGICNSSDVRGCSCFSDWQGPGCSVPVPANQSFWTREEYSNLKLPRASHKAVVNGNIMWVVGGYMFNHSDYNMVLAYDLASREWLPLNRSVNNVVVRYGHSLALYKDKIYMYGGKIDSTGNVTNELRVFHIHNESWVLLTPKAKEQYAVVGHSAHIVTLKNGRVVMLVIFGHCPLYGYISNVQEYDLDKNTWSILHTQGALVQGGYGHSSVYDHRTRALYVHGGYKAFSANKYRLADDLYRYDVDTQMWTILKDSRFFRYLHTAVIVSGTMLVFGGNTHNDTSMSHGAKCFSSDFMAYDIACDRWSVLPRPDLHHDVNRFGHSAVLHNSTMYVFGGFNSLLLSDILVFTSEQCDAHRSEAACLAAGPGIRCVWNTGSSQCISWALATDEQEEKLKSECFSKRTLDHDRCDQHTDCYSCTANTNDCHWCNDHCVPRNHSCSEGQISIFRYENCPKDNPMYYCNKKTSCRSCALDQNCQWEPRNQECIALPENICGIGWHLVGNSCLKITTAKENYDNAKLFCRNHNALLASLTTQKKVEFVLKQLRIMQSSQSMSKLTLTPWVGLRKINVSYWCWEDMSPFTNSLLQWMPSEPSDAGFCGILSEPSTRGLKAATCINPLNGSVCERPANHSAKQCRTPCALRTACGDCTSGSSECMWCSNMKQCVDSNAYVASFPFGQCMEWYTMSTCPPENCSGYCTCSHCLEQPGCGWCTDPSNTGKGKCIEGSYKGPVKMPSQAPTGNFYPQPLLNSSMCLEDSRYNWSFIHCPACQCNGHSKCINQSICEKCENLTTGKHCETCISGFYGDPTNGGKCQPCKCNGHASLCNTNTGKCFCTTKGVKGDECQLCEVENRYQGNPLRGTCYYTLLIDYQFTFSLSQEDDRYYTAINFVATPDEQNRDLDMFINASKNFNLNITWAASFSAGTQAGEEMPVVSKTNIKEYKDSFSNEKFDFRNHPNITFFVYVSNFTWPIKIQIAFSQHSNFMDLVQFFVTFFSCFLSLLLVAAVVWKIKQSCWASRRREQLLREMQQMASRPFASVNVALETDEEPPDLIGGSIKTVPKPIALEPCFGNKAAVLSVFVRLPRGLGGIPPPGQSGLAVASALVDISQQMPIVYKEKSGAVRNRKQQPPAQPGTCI
UniProt Q13444, sequence (Q13444 whole entry, looked up): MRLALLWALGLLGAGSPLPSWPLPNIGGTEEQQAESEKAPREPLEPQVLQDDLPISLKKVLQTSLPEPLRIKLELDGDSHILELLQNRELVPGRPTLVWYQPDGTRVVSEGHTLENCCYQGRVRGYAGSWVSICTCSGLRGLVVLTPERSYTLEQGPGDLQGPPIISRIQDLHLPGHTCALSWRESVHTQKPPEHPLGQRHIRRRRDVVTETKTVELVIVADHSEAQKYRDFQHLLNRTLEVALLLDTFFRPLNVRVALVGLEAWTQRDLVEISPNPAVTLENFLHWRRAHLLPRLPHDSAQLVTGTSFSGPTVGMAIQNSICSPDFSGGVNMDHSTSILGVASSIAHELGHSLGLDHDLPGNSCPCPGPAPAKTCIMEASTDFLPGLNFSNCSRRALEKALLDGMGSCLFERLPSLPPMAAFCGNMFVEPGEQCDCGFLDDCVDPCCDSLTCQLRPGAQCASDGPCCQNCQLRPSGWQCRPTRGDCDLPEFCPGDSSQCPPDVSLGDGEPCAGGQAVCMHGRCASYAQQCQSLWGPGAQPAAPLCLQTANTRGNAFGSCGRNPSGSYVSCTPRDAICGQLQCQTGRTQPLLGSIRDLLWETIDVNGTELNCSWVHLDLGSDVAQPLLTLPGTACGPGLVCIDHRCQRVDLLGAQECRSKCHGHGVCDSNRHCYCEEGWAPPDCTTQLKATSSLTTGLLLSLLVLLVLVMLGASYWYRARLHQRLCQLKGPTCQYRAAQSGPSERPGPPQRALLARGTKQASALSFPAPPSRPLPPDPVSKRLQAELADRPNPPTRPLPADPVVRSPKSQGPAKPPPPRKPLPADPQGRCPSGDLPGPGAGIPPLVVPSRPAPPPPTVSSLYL
UniProt P24666, sequence (P24666 whole entry, looked up): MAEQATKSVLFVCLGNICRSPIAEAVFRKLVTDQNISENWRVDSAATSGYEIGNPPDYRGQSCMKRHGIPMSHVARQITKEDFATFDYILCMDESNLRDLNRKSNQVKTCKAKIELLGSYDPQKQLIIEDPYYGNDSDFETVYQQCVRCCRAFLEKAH
UniProt Q9NWX5, sequence (Q9NWX5 whole entry, looked up): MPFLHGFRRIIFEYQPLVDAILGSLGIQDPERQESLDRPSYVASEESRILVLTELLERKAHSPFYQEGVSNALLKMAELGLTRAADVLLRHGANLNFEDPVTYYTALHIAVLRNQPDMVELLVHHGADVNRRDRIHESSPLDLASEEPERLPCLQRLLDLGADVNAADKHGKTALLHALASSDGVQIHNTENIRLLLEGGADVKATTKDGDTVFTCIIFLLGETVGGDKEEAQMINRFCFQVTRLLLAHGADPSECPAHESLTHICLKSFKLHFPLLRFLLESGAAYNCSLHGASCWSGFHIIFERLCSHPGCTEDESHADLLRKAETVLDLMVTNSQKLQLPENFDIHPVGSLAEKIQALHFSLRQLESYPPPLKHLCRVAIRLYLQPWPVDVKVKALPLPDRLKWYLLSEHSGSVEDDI
UniProt O00244, sequence (O00244 whole entry, looked up): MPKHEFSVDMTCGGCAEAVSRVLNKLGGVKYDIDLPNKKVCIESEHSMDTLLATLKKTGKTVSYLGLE
UniProt Q8NFV4, sequence (Q8NFV4 whole entry, looked up): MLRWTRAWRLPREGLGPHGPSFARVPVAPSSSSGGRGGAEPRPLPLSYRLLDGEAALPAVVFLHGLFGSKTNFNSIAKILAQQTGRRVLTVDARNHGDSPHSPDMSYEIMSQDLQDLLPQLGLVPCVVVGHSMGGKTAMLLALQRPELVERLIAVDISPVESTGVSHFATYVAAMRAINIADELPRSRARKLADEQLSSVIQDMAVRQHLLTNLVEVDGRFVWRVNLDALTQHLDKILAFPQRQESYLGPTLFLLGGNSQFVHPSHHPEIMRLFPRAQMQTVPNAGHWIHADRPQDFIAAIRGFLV
UniProt P18846, sequence (P18846 whole entry, looked up): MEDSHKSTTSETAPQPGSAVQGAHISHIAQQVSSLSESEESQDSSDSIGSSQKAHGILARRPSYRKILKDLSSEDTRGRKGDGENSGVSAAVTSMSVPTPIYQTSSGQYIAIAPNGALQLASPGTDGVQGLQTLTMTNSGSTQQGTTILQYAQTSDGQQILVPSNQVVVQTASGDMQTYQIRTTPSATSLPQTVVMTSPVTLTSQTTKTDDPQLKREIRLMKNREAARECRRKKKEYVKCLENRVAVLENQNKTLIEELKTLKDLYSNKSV
UniProt Q562R1, sequence (Q562R1 whole entry, looked up): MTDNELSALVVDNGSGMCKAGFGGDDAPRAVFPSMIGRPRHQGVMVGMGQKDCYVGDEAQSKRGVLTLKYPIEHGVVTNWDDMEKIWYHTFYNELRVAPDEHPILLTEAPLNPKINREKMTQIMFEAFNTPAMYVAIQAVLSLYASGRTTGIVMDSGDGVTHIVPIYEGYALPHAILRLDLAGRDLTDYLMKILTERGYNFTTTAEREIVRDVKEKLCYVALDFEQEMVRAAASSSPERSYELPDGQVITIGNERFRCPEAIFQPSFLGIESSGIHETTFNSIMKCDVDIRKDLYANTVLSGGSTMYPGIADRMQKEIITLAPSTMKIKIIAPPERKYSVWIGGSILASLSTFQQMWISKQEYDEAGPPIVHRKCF
UniProt Q96F25, sequence (Q96F25 whole entry, looked up): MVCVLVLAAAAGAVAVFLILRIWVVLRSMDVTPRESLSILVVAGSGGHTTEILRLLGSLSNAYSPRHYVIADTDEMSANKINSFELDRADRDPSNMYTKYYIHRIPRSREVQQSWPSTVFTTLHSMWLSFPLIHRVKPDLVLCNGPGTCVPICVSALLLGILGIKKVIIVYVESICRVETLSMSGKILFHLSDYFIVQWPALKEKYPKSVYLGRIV

| Target | log2 fold change |
| --- | --- |
| BSCL2 isoform 4 (UniProt Q96G97) | 0.109 |
| ARL3 (UniProt P36405) | -0.034 |
| ALG14 (UniProt Q96F25) | -0.214 |
| AFDN isoform 5 (UniProt P55196) | -0.045 |
| AP2M1 (UniProt Q96CW1) | 0.02 |
| ASB6 (UniProt Q9NWX5) | -0.02 |
| ATOX1 (UniProt O00244) | -0.404 (active) |
| ADPRH (UniProt P54922) | -0.005 |
| AASDH (UniProt Q4L235) | 0.058 |
| ATP7B (UniProt P35670) | 0.019 |
| ATRN (UniProt O75882) | 0.048 |
| BRD3 (UniProt Q15059) | -0.126 |
| ACP1 (UniProt P24666) | 0.037 |
| BRIP1 (UniProt Q9BX63) | -0.101 |
| ATXN3 isoform 1 (UniProt P54252) | 0.026 |
| ARRDC1 (UniProt Q8N5I2) | 0.011 |
| ACTBL2 (UniProt Q562R1) | 0.488 |
| ADAM15 (UniProt Q13444) | -0.053 |
| AIP (UniProt O00170) | -0.058 |
| ABHD11 (UniProt Q8NFV4) | 0.174 |
| ATF1 (UniProt P18846) | 0.06 |
| ARFIP1 isoform 2 (UniProt P53367) | -0.024 |
| ARGLU1 (UniProt Q9NWB6) | 0.043 |
